# According to PubChem BioAssay (NCATS):
# Records with an inconclusive call do not appear. A call without a number means that no potency is given here. Calls of active or inactive are those of the source. The call rests on the fitted dose curve.
# Assays:
# [1] = Primary qHTS for inhibitors of SARS-S pseudo-typed particle cell entry (AID 1479145); conditions: outcome: dose series up to 57.1 µM unless noted; further: nearly all actives have a fitted effect of over 45% in size
# [2] = Primary qHTS for Huh7 cytotoxicity: counterscreen for inhibitors of MERS-S pseudotyped particle cell entry (AID 1479147); conditions: outcome: dose series up to 57.1 µM unless noted
# [3] = Primary qHTS for inhibitors of MERS-S pseudo-typed particle cell entry (AID 1479149); conditions: outcome: dose series up to 57.1 µM unless noted; further: nearly all actives have a fitted effect of over 60% in size
# [4] = Primary qHTS for Vero E6 cytotoxicity: counterscreen for inhibitors of SARS-S pseudo-typed particle cell entry (AID 1479150); conditions: outcome: dose series up to 57.1 µM unless noted
# [5] = Cytotoxicity counterscreen for inhibitors of SARS-CoV-2 cell entry (AID 1645845); conditions: outcome: dose series up to 57.1 µM unless noted; further: nearly all actives have a fitted effect of over 50% in size
# Summary of the method: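 Counterscreen run in the same HEK293-ACE2 line as the pseudotyped-particle entry assay, without particles. Viability after 48 h at 37 C was read as ATP luminescence, scaled between cell-containing and cell-free wells.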
# [6] = Primary qHTS to identify inhibitors of SARS-CoV-2 cell entry (AID 1645846); conditions: SARS-CoV-2 pseudovirus cell entry assay, luminescence; activity change, negative = inhibition: at 57.1 µM (top of the series) unless noted; further: nearly all actives have a fitted effect of over 45% in size
# Summary of the method: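 Data are normalized to wells receiving SARS-CoV-2-S pseudoparticles and those given bald particles. Entry signal was luciferase luminescence in stable hACE2 Expi293F cells, 48 hr post-infection, after 1 hr compound pretreatment.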
smiles,measurement,setting,value
CC1(O)CCC(C(C)(C)O)CC1 (stereo not given),Potency,[1],inactive
same,Potency,[2],inactive
same,Potency,[3],inactive
same,Potency,[4],inactive
same,Potency,[5],inactive
same,Potency,[6],inactive
O=C(OCCO)c1ccccc1O,Potency,[1],inactive
same,Potency,[2],inactive
same,Potency,[3],inactive
same,Potency,[4],inactive
same,Potency,[5],inactive
same,"activity change, negative = inhibition",[6],-11%
CCCCCCCCCCCCCCCC(=O)OCC=C(C)C=CC=C(C)C=CC1=C(C)CCCC1(C)C,Potency,[1],inactive
same,Potency,[2],inactive
same,Potency,[3],inactive
same,Potency,[4],inactive
same,Potency,[5],inactive
same,"activity change, negative = inhibition",[6],-0.93%
CNC(=O)C[C@@H](N)C(=O)N[C@@H](C(=O)N[C@@H]1C(=O)N2[C@@H]1SC(C)(C)[C@@H]2C(=O)O)c1ccc(O)cc1,Potency,[1],inactive
same,Potency,[2],inactive
same,Potency,[3],inactive
same,Potency,[4],inactive
same,Potency,[5],inactive
same,"activity change, negative = inhibition",[6],-19.8%
O=C(O)[C@@H]1CCCN1,Potency,[1],inactive
same,Potency,[2],inactive
same,Potency,[3],inactive
same,Potency,[4],inactive
same,Potency,[5],inactive
same,Potency,[6],inactive
CCCCCCCCN=C(N)NC(N)=NCc1ccc(Cl)c(Cl)c1,Potency,[1],inactive
same,Potency,[2],inactive
same,Potency,[3],inactive
same,Potency,[4],inactive
same,Potency,[5],inactive
same,"activity change, negative = inhibition",[6],-3.64%
CC(=O)OCC1=C(C(=O)O)N2C(=O)[C@@H](NC(=O)CC#N)[C@H]2SC1,Potency,[1],inactive
same,Potency,[2],inactive
same,Potency,[3],inactive
same,Potency,[4],inactive
same,Potency,[5],inactive
same,Potency,[6],inactive
CN1CCc2nc(C(=O)N[C@@H]3C[C@@H](C(=O)N(C)C)CC[C@@H]3NC(=O)C(=O)Nc3ccc(Cl)cn3)sc2C1,Potency,[1],inactive
same,Potency,[2],inactive
same,Potency,[3],inactive
same,Potency,[4],inactive
same,Potency,[5],inactive
same,"activity change, negative = inhibition",[6],-19.9%
CCC(CC)[C@H](NC(C)=O)[C@@H]1[C@H](O)[C@@H](C(=O)O)C[C@H]1N=C(N)N,outcome,[1],inactive [at 0.573 µM]
same,outcome,[2],inactive [at 0.573 µM]
same,outcome,[3],inactive [at 0.573 µM]
same,outcome,[4],inactive [at 0.573 µM]
same,outcome,[5],inactive [at 0.702 µM]
same,"activity change, negative = inhibition",[6],-12.4% [at 0.702 µM]
CO[C@@H]1[C@@H](O[C@@H]2O[C@H](C)[C@@H](O[C@H]3C[C@@](C)(O)[C@H](O)[C@H](C)O3)[C@H](N(C)C)[C@H]2O)[C@@H](CC=O)C[C@@H](C)[C@@H](O[C@H]2CC[C@H](N(C)C)[C@@H](C)O2)/C=C/C=C/C[C@H](C)OC(=O)C[C@H]1O,Potency,[1],inactive
same,Potency,[2],inactive
same,Potency,[3],inactive
same,Potency,[4],inactive
same,Potency,[5],inactive
same,"activity change, negative = inhibition",[6],-34.9%
CO/N=C(\C(=O)N[C@@H]1C(=O)N2C(C(=O)O)=C(CSc3cnns3)CS[C@H]12)c1csc(N)n1,Potency,[1],inactive
same,Potency,[2],inactive
same,Potency,[3],inactive
same,Potency,[4],inactive
same,Potency,[5],inactive
same,"activity change, negative = inhibition",[6],-7.92%
[2H]N[C@@H](Cc1ccccc1)C(=O)N1CCC[C@H]1C(=O)N[C@@H](CCCNC(=N)N)C(=O)N1CCC[C@H]1C(=O)NCC(=O)NCC(=O)NCC(=O)NCC(=O)N[C@@H](CC(N)=O)C(=O)NCC(=O)N[C@@H](CC(=O)O)C(=O)N[C@@H](Cc1ccccc1)C(=O)N[C@@H](CCC(=O)O)C(=O)N[C@@H](CCC(=O)O)C(=O)N[C@H](C(=O)N1CCC[C@H]1C(=O)N[C@@H](CCC(=O)O)C(=O)N[C@@H](CCC(=O)O)C(=O)N[C@@H](Cc1ccc(O)cc1)C(=O)N[C@@H](CC(C)C)C(=O)O)[C@@H](C)CC,"activity change, negative = inhibition",[1],-29.4% [at 11.4 µM] (inactive)
same,outcome,[2],inactive [at 11.4 µM]
same,"activity change, negative = inhibition",[3],-9.94% [at 11.4 µM] (inactive)
same,"activity change, negative = cytotoxicity",[4],-0.847% [at 11.4 µM] (inactive)
same,"activity change, negative = cytotoxicity",[5],2.97% [at 11.3 µM] (inactive)
same,"activity change, negative = inhibition",[6],-18.8% [at 11.3 µM]
COC(=O)c1ccccc1O,Potency,[1],inactive
same,Potency,[2],inactive
same,Potency,[3],inactive
same,Potency,[4],inactive
same,Potency,[5],inactive
same,"activity change, negative = inhibition",[6],3.44%
NCCCC[C@H](NC(=O)[C@@H]1CCCN1C(=O)[C@@H]1CSSC[C@H](N)C(=O)N[C@@H](Cc2ccc(O)cc2)C(=O)N[C@@H](Cc2ccccc2)C(=O)N[C@@H](CCC(N)=O)C(=O)N[C@@H](CC(N)=O)C(=O)N1)C(=O)NCC(N)=O,Potency,[1],inactive
same,Potency,[2],inactive
same,Potency,[3],inactive
same,Potency,[4],inactive
same,Potency,[5],inactive
same,"activity change, negative = inhibition",[6],-25.1%
CN[C@H]1C(=O)N[C@@H]2Cc3ccc(cc3)Oc3cc4cc(c3O[C@@H]3O[C@H](C(=O)O)[C@@H](O)[C@H](O)[C@H]3NC(=O)CCCCCCCCC(C)C)Oc3ccc(cc3Cl)[C@@H](O)[C@@H]3NC(=O)[C@H](NC(=O)[C@@H]4NC(=O)[C@@H](NC2=O)c2cc(cc(O)c2Cl)Oc2cc1ccc2O)c1ccc(O)c(c1)-c1c(O[C@H]2O[C@H](CO)[C@@H](O)[C@H](O)[C@@H]2O)cc(O)cc1[C@@H](C(=O)NCCCN(C)C)NC3=O,Potency,[1],inactive
same,Potency,[2],inactive
same,Potency,[3],inactive
same,Potency,[4],inactive
same,Potency,[5],inactive
same,"activity change, negative = inhibition",[6],0.0393% [at 27.1 µM]
C[N+](C)(CCCCCC[N+](C)(C)C1c2ccccc2-c2ccccc21)C1c2ccccc2-c2ccccc21,Potency,[1],inactive
same,Potency,[2],inactive
same,Potency,[3],inactive
same,Potency,[4],inactive
same,Potency,[5],inactive
same,"activity change, negative = inhibition",[6],-0.342%
CC[C@@H](C)C[C@@H](C)CCCCCCCCC(=O)NC1C[C@@H](O)[C@@H](NCCN)NC(=O)[C@@H]2[C@@H](O)CCN2C(=O)[C@H]([C@H](O)CCN)NC(=O)[C@H]([C@H](O)[C@@H](O)c2ccc(O)cc2)NC(=O)[C@@H]2C[C@@H](O)CN2C(=O)[C@H]([C@@H](C)O)NC1=O (stereo not given in full),Potency,[1],inactive
same,Potency,[2],inactive
same,Potency,[3],inactive
same,Potency,[4],inactive
same,Potency,[5],inactive
same,"activity change, negative = inhibition",[6],-9.2% [at 27.1 µM]
CCOC(=O)CN[C@@H](C(=O)N1CC[C@H]1C(=O)NCc1ccc(/C(N)=N/O)cc1)C1CCCCC1,Potency,[1],inactive
same,Potency,[2],inactive
same,Potency,[3],inactive
same,Potency,[4],inactive
same,Potency,[5],inactive
same,"activity change, negative = inhibition",[6],-19.7%
CC[C@H]1OC(=O)C[C@@H](O)[C@H](C)[C@@H](O[C@@H]2O[C@H](C)[C@@H](O[C@H]3C[C@@](C)(O)[C@@H](O)[C@H](C)O3)[C@H](N(C)C)[C@H]2O)[C@@H](CC=O)C[C@@H](C)C(=O)/C=C/C(C)=C/[C@@H]1CO[C@@H]1O[C@H](C)[C@@H](O)[C@@H](OC)[C@H]1OC,Potency,[1],inactive
same,Potency,[2],inactive
same,Potency,[3],inactive
same,Potency,[4],inactive
same,Potency,[5],inactive
same,Potency,[6],inactive
O=C(O)C1=C(CSc2nnnn2CS(=O)(=O)O)CS[C@@H]2[C@@H](NC(=O)[C@H](O)c3ccccc3)C(=O)N12,Potency,[1],inactive
same,Potency,[2],inactive
same,Potency,[3],inactive
same,Potency,[4],inactive
same,Potency,[5],inactive
same,"activity change, negative = inhibition",[6],-22.2%
